TrxR1 substrate: substrates of rat thioredoxin reductase 1. O89049. purified TrxR1 substrate turnover, NADPH consumption readout. Potency, µM (top dose mostly 114 µM), without a hit: top-dose activity change, negative = substrate turnover. hit rate 0.01% among 390,000; note: % is set by controls: 0 for no effect and ±100 for the full control effect; nearly all actives have a fitted effect of over 50% in size
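Rat TrxR1, dispensed at 90 nM, was prereduced with 400 uM NADPH (final) for 5 min at ~22 deg C, then incubated with compound 15 min before 400 uM selenite. A first-read NADPH fluorescence drop versus no-compound background flagged substrates.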
rTrxR1 inhibitor: inhibitors of rat thioredoxin reductase 1; recombinant rTrxR1, NADPH fluorescence consumption, selenite substrate; Potency, µM (highest dose often 114 µM), without a hit: at the highest dose activity change, negative = inhibition, hits mostly inhibitors; hit rate 1% among 390,000; note: % is set by controls: 0 for no effect and ±100 for the full control effect; nearly all actives have a fitted effect of over 65% in size
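Rat TrxR1 (90 nM in the dispensed reagent) was pre-reduced with 400 uM NADPH for 5 min at room temperature, then incubated with compound for 15 min. After 400 uM selenite was added, NADPH fluorescence (Ex 340/Em 450 nm) was followed for 8 min.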
GLP1R cytotox: cytotoxic in the GLP-1 receptor inverse agonist counter-screen; HEK293 cAMP-luciferase reporter cells, luminescence, 24 h; Potency, µM (titrated, usually from 38.3 µM), for the others: at the top dose activity change, negative = inhibition, actives largely listed as inhibitors; hit rate 0.13% among 410,000; AID 624418;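 note: loss of luciferase light is scored as toxicity; % is set by controls: 0 for no effect and ±100 for the full control effect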
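Here, cytotoxicity is scored as loss of luminescence. The MLSMR collection was tested on cells seeded in medium containing 10% Nu serum, with a 24 hr compound exposure preceded by 12 hours of culture.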
IDH1 R132H inh: blocks human mutant IDH1 R132H enzyme; AID 602179; Potency, µM (highest dose often 76.6 µM), for inactives: at the highest dose activity change, negative = inhibition, hits mostly inhibitors; hit rate 0.093% among 390,000; IDH1-R132H enzyme, NADPH consumption, diaphorase/resazurin fluorescence; note: % is set by controls: 0 for no effect and ±100 for the full control effect; nearly all actives have a fitted effect of over 65% in size
Target sequence (O75874 whole entry R132H, stated change not applied): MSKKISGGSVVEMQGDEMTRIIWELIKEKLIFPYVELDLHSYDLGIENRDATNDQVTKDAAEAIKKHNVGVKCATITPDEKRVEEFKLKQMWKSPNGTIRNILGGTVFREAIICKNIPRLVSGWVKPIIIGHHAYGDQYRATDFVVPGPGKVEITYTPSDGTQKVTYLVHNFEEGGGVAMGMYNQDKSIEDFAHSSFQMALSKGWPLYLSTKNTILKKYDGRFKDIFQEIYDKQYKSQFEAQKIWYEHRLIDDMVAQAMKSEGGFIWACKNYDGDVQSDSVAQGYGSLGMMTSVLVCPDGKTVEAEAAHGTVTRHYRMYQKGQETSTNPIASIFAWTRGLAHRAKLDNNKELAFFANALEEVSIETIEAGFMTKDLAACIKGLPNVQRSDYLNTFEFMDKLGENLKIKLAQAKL
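IDH1-R132H (0.5 ug/mL dispensed) in pH 7.5 Tris buffer was preincubated 30 min with compound, then given a substrate mix of 0.016 mM NADPH and 2 mM alpha-KG for 80 min at room temperature; remaining NADPH was read by diaphorase/resazurin fluorescence.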
GLP1R ag: GLP-1 receptor (human) agonism; P43220; HEK293 GLP-1R CRE-luciferase, luminescence, 4-6 h; cells express a hypersensitive GLP-1R form; Potency, µM (series often up to 45.6 µM), inactives show at the highest dose activation, most hits filed as activators; hit rate 0.007% among 380,000; note: % of control where 0% means no effect
GLP-1R inv ag: GLP-1 receptor (human) inverse agonism | P43220 | HEK293 GLP-1R CRE-luciferase, luminescence, 24 h; GLP-1R form is constitutively active | Potency, µM (titrated, usually from 38.3 µM), inactives show at the top dose activity change, negative = inhibition, hits mostly inhibitors | hit rate 1.6% among 410,000; note: % is set by controls: 0 for no effect and ±100 for the full control effect; nearly all actives have a fitted effect of over 55% in size
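Inverse agonism was detected as reduced cAMP-driven luciferase luminescence after 24 h compound treatment. The cells were HEK293 clones expressing constitutively active human GLP-1R with the reporter. Reporter-only and GPR119 cell lines served as counterscreen controls.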
Numbers without * were called inactive; ? = inconclusive; / = not tested or not shown; [ ] = another dose, or the depositor's remark. Only some compounds are listed: those with a hit (about 2.7% of all), similar ones and a draw of the others. Calls come from the whole dose curve; as a rule, active = well fitted curve in the direction sought with a large enough effect; inconclusive = small, poorly fitted or top-dose-only effect, or another doubt; inactive = no such curve, though single readings can be large; an effect the other way counts as inactive or inconclusive. Potency is the fitted concentration of half-maximal effect.

SMILES	TrxR1 substrate	rTrxR1 inhibitor	GLP1R cytotox	IDH1 R132H inh	GLP1R ag	GLP-1R inv ag
Cc1cc2ccccc2n1-c1ccc(C(=O)N2CCC(C(=O)NCc3ccc(Cl)cc3)CC2)s1	0.5%[57.1 µM]	15.6%[57.1 µM]	-9.8%	8.4%	/	?
FC(F)Oc1ccc(NC(=S)NNc2ccnc3cc(Cl)ccc23)cc1	-3.6%	8.2%	?	3.3%	1.6%	?
CC[C@@H](C(=O)[C@@H](C)[C@@H](O)[C@H](C)CCc1ccc(C)c(O)c1C(=O)O)[C@H]1O[C@](CC)([C@H]2CC[C@](O)(CC)[C@H](C)O2)C[C@@H]1C	0.9%	-3.9%	10µM*	-5.3%	-11.2%	10µM*
COc1ccc(-n2c(C)cc(C(=O)COc3ccc(C)nc3[N+](=O)[O-])c2C)cc1	2.7%	3.7%	?	3.3%	0.8%	?
CN(C)CCN(CC1CCCN(Cc2ccccc2F)C1)C(=O)Cc1ccccc1F (stereo not drawn)	7.7%[2.29 µM]	13.1%	-20.9%	1.0%	-4.3%	10µM*
O=S(=O)(NC1CN2CCC1CC2)c1ccc(Cl)cc1 (stereo not drawn)	0.2%	3.7%	?	-7.4%	8.7%	-5.2%
CCOC(=O)[C@]12Cc3ccc(C)cc3[C@H]1N(C1CCCCC1)C(=O)c1ccccc12	/	/	?	/	-12.7%	?
ClCCN(CCCl)/C(=C\c1ccccc1)c1ccnc2ccccc12	-23.7%	?	/	/	/	/
CCS(=O)(=O)c1ncc(Cl)c(C(=O)Nc2ccc(S(=O)(=O)N(C)c3ccccc3)cc2)n1	1.6%	2.82µM*	?	-1.6%	-7.1%	?
COc1ccc2nc(NC(=O)c3nc(S(=O)(=O)Cc4cccc(C)c4)ncc3Cl)sc2c1	-2.7%	-19.3%	?	-0.4%	/	?
C[C@@H]1CC2C3CC=C4C[C@@H](O)CC[C@]4(C)C3CC[C@]2(C)[C@H]1O (stereo partly drawn)	0.8%	9.2%	-7.8%	-4.0%	0.5%	65.7%
O=[N+]([O-])c1cc(S(=O)(=O)C(F)(F)F)ccc1Sc1nc2ccccc2s1	-7.0%	1.58µM*	?	23.0%	-2.4%	?
CCN(CC)c1ccc(C=C2C(=O)NC(=S)NC2=O)cc1	-5.3%	4.47µM*	21.3%	-7.0%	-10.8%	-31.6%
C[C@H]1CC[C@@H]2[C@@H](C)[C@H]3[C@H](C[C@H]4[C@@H]5CC=C6C[C@@H](O[C@@H]7O[C@H](CO)[C@H](O)[C@H](O[C@@H]8O[C@H](CO)[C@@H](O)[C@H](O)[C@H]8O)[C@H]7O[C@@H]7O[C@@H](C)[C@H](O)[C@@H](O)[C@H]7O)CC[C@]6(C)[C@H]5CC[C@]34C)N2C1	0.0%	70.8µM*	-29.5%	4.1%	-24.5%	-25.6%
Cc1ccc(NC(=O)N(Cc2ccc3c(c2)OCO3)C2CCN(Cc3ccccc3)CC2)cc1Cl	-1.0%	5.3%	-25.0%	0.0%	/	12.6µM*
CN1C(=O)/C(=C/c2ccc(N3CCCCCC3)o2)C(=O)NC1=S	-2.7%	?	-16.1%	4.6%	6.6%	71.5%
Cc1ccc2nc(-c3ccccc3)cc(C(=O)N3CCN(c4ccccc4O)CC3)c2c1	-4.1%	-1.9%	?	2.7%	-7.4%	10µM*
COC(=O)C1=C(c2ccc(OCc3ccccc3)cc2)C[C@@H]2CC[C@H]1N2C(=O)NCc1ccc(C(C)(C)C)cc1	/	/	-3.0%	-5.6%	-1.4%	4.47µM*
CN1C(=O)c2ccccc2Sc2ccc(NC(=O)N3CCN(c4ccccc4)CC3)cc21	-0.3%	-32.6%	-20.2%	-13.8%	/	?
CCC(C)NCCOc1ccc(C(C)(C)c2ccccc2)cc1 (stereo not drawn)	-12.8%[57.1 µM]	17.3%[57.1 µM]	?	13.4%	8.7%	5.01µM*
COC(=O)C1=C(c2ccc(F)cc2OCc2ccccc2)C[C@@H]2CC[C@H]1N2C(=O)NCc1ccccc1C(F)(F)F	7.0%[57.1 µM]	20.4%[57.1 µM]	-17.8%	-4.6%	6.8%	12.6µM*
O=C1NC(=O)C(=Cc2ccc(Sc3ccccc3)o2)C(=O)N1	2.2%[57.1 µM]	?	?	1.4%	0.6%	-23.0%
Cc1cc(=O)oc2c(C)c(OC3CCCCC3=O)ccc12 (stereo not drawn)	67.3%	?	6.4%	0.0%	16.6%	43.6%
O=c1c2ccccc2nc(-c2ccccc2)n1-c1ccccc1	0.1%	28.9%	2.1%	2.1%	13.7%	5.01µM*
